# Pf Dd2 growth = qHTS Primary assay for Inhibitors of Plasmodium falciparum Dd2 growth in vitro | P. falciparum Dd2 growth, SYBR Green, 72 h | 120,000 tested, 4.3% active | Potency, µM (series often up to 28.9 µM), for the others: at the highest dose activity, negative = inhibition, usual class: inhibitors; active = well fitted inhibition curve with a large enough effect;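 also: plate controls were DMSO vehicle for no effect and reference drug for full effect; nearly all actives have a fitted effect of over 65% in size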
#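 Readout: SYBR Green fluorescence, 485 nm excitation, 535 nm emission, after ~16 h lysis at 37C. Before that, Dd2-infected red cells (2.5% hematocrit) grew 72 h with compound, 29 uM top final concentration.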
# * = called active by the depositor; i = inactive; [ ] = remark or other dose. The full list was thinned out, with hits kept by preference. Potency is read from the fitted curve at half-maximal effect.
SMILES,Pf Dd2 growth
CCc1ccc(-n2c(=O)c3c(C)c(C(=O)N(C)C)sc3n(Cc3cccc(C)c3)c2=O)cc1,31%
COc1ccc(-c2cc(N3CCCC(NC(=O)c4cc(Cl)ccc4OC)C3)n[nH]2)cc1 (stereo not drawn),-10%
Clc1ccc(CN2CCN(c3ncnc4sc5c(c34)CCCC5)CC2)cc1Cl,44%
CCOc1ccc(C2c3c(-c4ccccc4O)n[nH]c3C(=O)N2Cc2ccncc2)cc1 (stereo not drawn),14µM*
CC(C)(O)CCc1cccc(C(=O)NCCOc2cccc3cccnc23)c1,-9%
Cc1ccc(OCc2ccc(-c3nc(C#N)c(N4CCN(c5cccc(Cl)c5)CC4)o3)o2)cc1,-8%
Cc1cn2nc(C(=O)Nc3ccc(F)c(C)c3)cc2c(N2CCSCC2)n1,-28%
CC[C@H]1CN(C(=O)C2CC2)CC[C@H]1CC(=O)N(C)CCC#N,-18%[44.1 µM]
CC1(C)[C@H]2CC[C@@H](CNC(=O)c3cc(F)ccc3Br)[C@@H]1C2,-29%[44.1 µM]
O=C(NCCOc1ccccc1)c1ccc2c(c1)OCCN(c1ccccc1)C2,-12%[44.1 µM]
Cn1nc(C(=O)N2CC(C)(C)C(C)(O)C2)cc1-c1cccs1 (stereo not drawn),-11%
O=C1CCN(C2CCC2)CCCC(c2nc(-c3cccnc3)no2)CCN1 (stereo not drawn),-6%
CC(C)CN1C(=O)c2ccccc2C(C(=O)Nc2nncs2)C12CCCC2 (stereo not drawn),13µM*
CCOc1cc(C2CC(=O)Nc3c2c(C)nn3-c2nc(C)cc(C)n2)ccc1O (stereo not drawn),-28%
CN[C@@H](CC(C)C)C(=O)N[C@H]1C[C@@](O)(C(=O)N[C@H](Cc2c[nH]c3ccccc23)C(N)=O)C[C@@H](O)[C@@H]1O,14%
COCCNC(=O)c1ccc2c(c1)N(C)C(CC(=O)Nc1ccc[nH]c1=O)CO2 (stereo not drawn),-8%
COc1ccc(NC(=O)N2CCc3c(C(=O)NC(C)C)cccc32)cc1,-7%
O=C1NC(=NC2CCCCC2)C2(CCN(Cc3ccc(F)cc3)C2)N1c1cc(F)cc(F)c1 (stereo not drawn),1.8µM*
O=C(c1ccc2c(c1)OCO2)N1CCCC2(CC(c3ccccc3)=NO2)C1 (stereo not drawn),14%
COc1ccc(-c2noc([C@@H]3C[C@H](NC(=O)NC(C)C)CN3C)n2)cc1,22%[44.1 µM]
Cc1nc(-c2ccc(Cl)cc2)n(Cc2ccc(F)cc2)c(=O)c1CCO,i
Cc1cc(C[C@@H]2COC[C@@H]2NC(=O)c2c(C)cc(C)n(C)c2=O)on1,10%
CC(=O)N1CCCC1c1nc2ccccc2n1Cc1cc(C)ccc1C (stereo not drawn),-2%
Cc1cc(=O)[nH]c(CCNC(=O)c2ccc(C)c(N3CCNC3=O)c2)n1,-9%
CNC(=O)[C@@H]1CN(C(=O)NCc2ccccc2)C[C@H]1c1nc(C)no1,-10%
SMILES,Pf Dd2 growth
COc1ccc(CCNC(=O)c2cnn(-c3cccc(C)c3)c2C2CCN(C(=O)OC(C)(C)C)CC2)cc1OC,11µM*
COc1cccc(Cn2c(=O)n(CC3CCC(C(=O)N4CCCCC4)CC3)c(=O)c3sccc32)c1 (stereo not drawn),10µM*
COCCn1c(C)cc(O)c(C(c2ccc(F)cc2)N2CCN(c3ccccc3)CC2)c1=O (stereo not drawn),i
CN1CCc2[nH]nc(C(=O)N3CCC4(CC3)c3nc[nH]c3CCN4C)c2C1,-2%
CC(C)c1nnc(C2CN(C(=O)c3ccc(F)cc3F)CC23CCOCC3)o1 (stereo not drawn),i
O=C(NCc1ccccn1)c1csc(N2CCN(c3ccccc3)CC2)n1,i
Cc1ccc(OCc2nc(C3CCCCN3)no2)cc1 (stereo not drawn),-15%
Cc1cccc(Cn2c(=O)n(Cc3ccccc3)c(=O)c3sc4ccccc4c32)c1,8.9µM*
CCOC(=O)C1CCCN(C(=O)CC(c2ccc3c(c2)OCO3)c2cn(CC)c3ccccc23)C1 (stereo not drawn),7.1µM*
COc1ccccc1CCNC(=O)C1CC(c2ccc(F)c(C)c2)CN(C(=O)C2CC2)C1 (stereo not drawn),0%
CCOc1ccc(CCCNC(=O)c2c(C)cc(C)n(C)c2=O)cc1OCC,9%
COCC(=O)NC[C@H]1O[C@@H](CO)[C@@H](O)[C@H]1N1CCN(c2ccccc2OC)CC1,33%
COc1ccc2sc(N(Cc3cccnc3)C(=O)CCc3ccccc3)nc2c1,-7%
CC(C)(C)CN1CCC2(CC1)CN[S+](=O)([O-])c1cccnc1O2,8.9µM*
CC(C)Oc1ccc2ccccc2c1CN1C[C@H](O)C[C@H]1C(=O)O,-1%
CN(CC1(CO)CCOCC1)C(=O)c1cc(COc2ccccc2)[nH]n1,-4%
Cc1oc(C(O)c2ccccc2)nc1C(=O)Nc1ccc(C(=O)Nc2ccccc2)cc1 (stereo not drawn),i
COc1ccc(C2NC(=O)N(CC3CC3)C3=C2C(=O)OC3)cc1 (stereo not drawn),-10%
CCOC(=O)c1cccc(NC(=O)N2CCC(CN3CCc4ccccc4C3)CC2)c1,-14%
CNC(=O)[C@@H]1CN(S(=O)(=O)c2ccccc2F)C[C@H]1COC,15%
COc1cccc(CCC(=O)N2CCCC(CO)(CC3CC3)C2)c1 (stereo not drawn),-5%
CN(C)c1ncnc2sc3c(c12)CCN(Cc1ccco1)C3,4µM*
O=C(C[C@@H]1C[C@H]2O[C@H](CNCc3ccccc3Cl)[C@@H](O)[C@H]2O1)N1CCC(F)(F)C1,33%[44.1 µM]
O=C(Cn1cc(SCc2ccccc2Cl)c2ccccc21)N1CCCCCC1,-21%

# Screening results from PubChem.
